This is an account of results in PubChem BioAssay (EPA / NIEHS).

Results filed as inconclusive are left out. Active and inactive are the calls of the source. Rule for the calls: active = hit-call score of the fitted dose curve at least 0.9, where 1 is the maximum; inconclusive = response in the unintended direction; inactive = score below 0.9.

As a reminder, the AC50 is the concentration at which the activity in the assay is half-maximal.

Retinoic acid receptor RXR-alpha (Homo sapiens), sequence (P19793 whole entry, looked up, the tested form may be a part): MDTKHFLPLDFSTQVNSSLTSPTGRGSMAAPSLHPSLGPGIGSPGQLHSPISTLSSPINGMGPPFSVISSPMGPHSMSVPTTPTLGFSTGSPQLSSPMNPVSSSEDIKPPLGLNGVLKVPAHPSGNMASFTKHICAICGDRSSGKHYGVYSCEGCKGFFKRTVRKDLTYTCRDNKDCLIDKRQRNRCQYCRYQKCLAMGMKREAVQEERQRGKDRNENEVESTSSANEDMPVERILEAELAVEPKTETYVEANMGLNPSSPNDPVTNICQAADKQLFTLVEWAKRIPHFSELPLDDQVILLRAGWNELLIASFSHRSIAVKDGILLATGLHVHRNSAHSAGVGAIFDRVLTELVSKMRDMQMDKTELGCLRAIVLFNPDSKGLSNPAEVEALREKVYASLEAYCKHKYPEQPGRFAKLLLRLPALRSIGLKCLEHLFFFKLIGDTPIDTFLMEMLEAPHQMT

The assay addresses Retinoic acid receptor RXR-alpha (Homo sapiens) (UniProt P19793). Nature of the assay: OT_NURR1_NURR1RXRa_1440: Odyssey Thera (OT) 24-hour HEK293T Protein Complementation Assay for Nurr1/retinoid X receptor (RXR) (AID 2283386). On the procedure:
OT_NURR1_NURR1RXRa_1440 is a cell-based assay that uses HEK293T, a human kidney cell line, with measurements taken at 24 hours after chemical dosing in a 384-well plate.OT_NURR1_NURR1RXRa_1440 is one of one assay component(s) measured or calculated from the OT_NURR1_NURR1RXRa_1440 assay. It is designed to make measurements of protein fragment complementation, a form of binding reporter, as detected with fluorescence intensity signals by Protein-fragment Complementation technology.Data from the assay component OT_NURR1_NURR1RXRa_1440 was analyzed into 1 assay endpoint. This assay endpoint, OT_NURR1_NURR1RXRa_1440, was analyzed in the positive analysis fitting direction relative to DMSO as the negative control and baseline of activity. Using a type of binding reporter, measures of receptor for gain-of-signal activity can be used to understand the binding at the pathway-level as they relate to the gene RXRA. Furthermore, this assay endpoint can be referred to as a primary readout, because the performed assay has only produced 1 assay endpoint. To generalize the intended target to other relatable targets, this assay endpoint is annotated to the nuclear receptor intended target family, where the subfamily is non-steroidal.
Protein-fragment complementation assay, or PCA, is a method for the identification and quantification of protein-protein interactions. In the PCA, the proteins of interest ("bait" and "prey") are each covalently linked to fragments of a third protein (e.g. DHFR, which acts as a "reporter"). Interaction between the bait and the prey proteins brings the fragments of the reporter protein in close proximity to allow them to form a functional reporter protein whose activity can be measured.
Regarding `CCN=c1cc2oc3cc(NCC)c(C)cc3c(-c3ccccc3C(=O)OCC)c-2cc1C`, the AC50 is 0.769 µM (active).
Take `CCCCCCCCn1sc(Cl)c(Cl)c1=O`: the outcome was inactive.
Same read-out and setting: the entry for `CC(C)(C)c1cc(Cc2cc(C(C)(C)C)c(O)c(C(C)(C)C)c2)cc(C(C)(C)C)c1O` is “inactive”; for `CCOC(=O)C1CC(=O)C(=C(O)C2CC2)C(=O)C1` (stereo unspecified) it is “inactive”.
As for `CCCCCCCCCc1ccc(OCCO)cc1`, the AC50 is 32.9 µM (active).
For `CC(C)Nc1ccc(NC(C)C)c2c1C(=O)c1ccccc1C2=O`, the molecule was called inactive.
Still for that read-out and setting: the entry for `N#Cc1ccccc1O` is “inactive”; for `CCCCOC(=O)[C@H](C)O` it is “inactive”.
With `CCCCCCCC/C=C\CCCCCCCC(=O)OCC(O)CO` (stereo unspecified), the AC50 was 90.1 µM (active).
Regarding `CC(C)OC=O`, the call was inactive.
Consider `CCOC(OCC)OCC`, for which the outcome was inactive.
Still for that read-out and setting: under `CC(C)(C)c1cc(CCC(=O)OCC(COC(=O)CCc2cc(C(C)(C)C)c(O)c(C(C)(C)C)c2)(COC(=O)CCc2cc(C(C)(C)C)c(O)c(C(C)(C)C)c2)COC(=O)CCc2cc(C(C)(C)C)c(O)c(C(C)(C)C)c2)cc(C(C)(C)C)c1O` stands “inactive”.
For the molecule `COCCOCCC[Si](C)(O[Si](C)(C)C)O[Si](C)(C)C`, the concentration at half-maximal activity (AC50) is 90.4 µM (active).
Still for that read-out and setting: under `CCCCC(CC)COC(=O)c1ccc(N(C)C)cc1` (stereo unspecified) stands 76 µM (active).
Consider `F[Si-2](F)(F)(F)(F)F`, for which the outcome was inactive.
Still for that read-out and setting: under `Cc1ccc(O)c(-n2nc3ccccc3n2)c1` stands “inactive”.
